High-throughput results as filed in PubChem BioAssay.
EPAC1 agonist – Validation qHTS for agonist of cAMP-regulated guanine nucleotide exchange factor 3 (EPAC1) | Rap guanine nucleotide exchange factor 3 (Homo sapiens), O95398 | EPAC1 Rap1b BODIPY-GDP exchange, fluorescence | Potency, µM, inactives show max response, positive = active, actives largely listed as activators | hit rate 1% among 16,000 | AID 1645883, 2021; further: nearly all actives have a fitted effect of over 70% in size
EPAC2 ant val – Validation qHTS for antagonist of cAMP-regulated guanine nucleotide exchange factor 4 (EPAC2); Rap guanine nucleotide exchange factor 4 (Homo sapiens), Q8WZA2; EPAC2 Rap1B BODIPY-GDP exchange, fluorescence; Potency, µM (titrated, usually from 112 µM), for the others: at the highest dose activity, negative = inhibition, most hits filed as inhibitors; hit rate 1.7% among 16,000; AID 1645886, 2021;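 further: 100% = activation by cAMP agonist control; nearly all actives have a fitted effect of over 40% in size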
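Normalized against a 6.5 mM cAMP agonist control, compounds were tested on 100 nM EPAC2 exchanging Rap1B-bound BODIPY-GDP (250 nM) for 50 uM GDP. Fluorescence drop (ex 480, em 540 nm) was tracked at room temperature over 30 min at 5-min intervals.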
* = called active by the depositor; i = inactive; ? = inconclusive; ! = a repeat was not active; [ ] = another dose, or the depositor's remark. This is a sample that favours compounds with a hit; in the whole collection about 2.9% have one here. The call rests on the fitted dose curve; in most records, active means well fitted curve in the direction sought with a large enough effect; inconclusive means small, poorly fitted or top-dose-only effect, or another doubt; inactive means no such curve, though single readings can be large; an effect the other way counts as inactive or inconclusive. Unless noted, on the % scale 0 is the no-effect control and ±100 the full control effect; potency means the concentration at half of the fitted maximal effect.

SMILES | EPAC1 agonist | EPAC2 ant val
COc1cccc(Cn2c(=O)c(-c3cccs3)nc3cnc(Nc4cccc(OC)c4)nc32)c1 | 112µM* | -3.3%
Cc1cnc(C)c(-c2ccc(F)c3c2OC(CNC(=O)/C=C/c2cccs2)C3)n1 (stereo unspecified) | -23.0% | -16.8%
CCCCOCCOCCOCc1cc2c(cc1CCC)OCO2 | -2.7% | 50.1µM*!
COc1ccc(CNc2ncncc2-c2cccnc2)c(OC)c1 | 7.9% | -31.8%
CC(=O)c1ccc(F)c(-c2cc(C)cc3c2OC(CNC(=O)Cc2ccc4c(c2)OCO4)C3)c1 (stereo unspecified) | 18.9% | ?
NC(Cc1ccccc1)C(=O)O (stereo unspecified) | -8.0% | 7.2%
CCCCCCCC(=O)CC[C@@H]1[C@@H](C/C=C\CCCC(=O)OC(C)C)[C@@H](O)C[C@H]1O | -216.4% | ?
C(=C\c1nccc2ccccc12)/c1ccc(N2CCOCC2)cc1 | 100µM* | 6.1%
COc1cc([C@@H]2c3cc4c(cc3[C@@H](O[C@@H]3O[C@@H]5CO[C@@H](C)O[C@@H]5[C@H](O)[C@@H]3O)[C@H]3COC(=O)[C@H]23)OCO4)cc(OC)c1O | -3.8% | -10.5%[29.6 µM]
[N-]=[N+]=NC[C@H](Cc1ccccc1)N1CC[C@@H](O)CCC1=O | 12.5% | -5.2%
C[C@@H]1CCN(C(=O)[C@H](CCCN=C(N)N)NS(=O)(=O)c2cccc3c2NC[C@H](C)C3)[C@@H](C(=O)O)C1 | -11.3% | -19.8%
Cc1cc(CC(C)CC(C)(C)C)n(O)c(=O)c1 (stereo unspecified) (tested in a mixture with another compound) | -65.8% | ?
COc1ccccc1C(=O)N[C@@H]1c2ccccc2C2(CCN(Cc3c(O)cccc3OC)CC2)[C@H]1O | -4.9% | -10.3%
COc1cccc(Nc2ncc3nc(-c4ccc(Cl)cc4)c(=O)n(CCC#N)c3n2)c1 | -194.9% | ?
C=Cc1c(C)c2cc3nc(cc4[nH]c(cc5nc(cc1[nH]2)C(C)=C5CCC(=O)OC)c(CCC(=O)O)c4C)[C@@]1(C)C3=CC=C(C(=O)OC)[C@H]1C(=O)OC | -3.0% | -4.3%
CC(=O)N1CCC2(CCCN(c3ccc(-c4ccccc4)cc3)C2)CC1 | 100µM* | ?
COC(=O)[C@@H]1CCCN1C(=O)c1c(OC)cc(=O)n2c1CCN(Cc1ccc3c(c1)CCO3)CC2 | -19.4% | ?
CCC(=O)OC(OP(=O)(CCCCc1ccccc1)CC(=O)N1C[C@H](C2CCCCC2)C[C@H]1C(=O)O)C(C)C (stereo partly specified) | -36.0% | -25.8%
CCCCCCCCCCCCCCCC(=O)O[C@@H]1CC(C)=C(/C=C/C(C)=C/C=C/C(C)=C/C=C/C=C(C)/C=C/C=C(C)/C=C/C2=C(C)C[C@@H](OC(=O)CCCCCCCCCCCCCCC)CC2(C)C)C(C)(C)C1 | -54.6% | -15.8%
O=C(NNCS(=O)(=O)O)c1ccncc1 | 56.2µM* | i
CC[N+](CC)(CC)c1ccc(/C=C/c2ccnc3ccccc23)cc1 | -57.8% | ?
COCCn1c(=O)c(C)nc2cnc(Nc3cccc(OC)c3)nc21 | -5.9% | -9.1%
CC[N+](C)(C)c1ccc(/C=C/c2ccnc3ccccc23)cc1 | -129.9% | 44.7µM*
CC(C)C[C@H](NC(=O)[C@@H](COC(C)(C)C)NC(=O)[C@H](Cc1ccc(O)cc1)NC(=O)[C@H](CO)NC(=O)[C@H](Cc1c[nH]c2ccccc12)NC(=O)[C@H](Cc1cnc[nH]1)NC(=O)[C@@H]1CCC(=O)N1)C(=O)N[C@@H](CCCN=C(N)N)C(=O)N1CCC[C@H]1C(=O)NNC(N)=O | -11.2% | -0.2%
c1ccc(CCNc2nc(-c3ccccc3)cs2)cc1 | 100µM* | -13.6%
SMILES | EPAC1 agonist | EPAC2 ant val
Cc1cccc(N(C)C(=S)Oc2ccc3ccccc3c2)c1 | 112µM*! | -26.6%[56.6 µM]
Cc1cnc(-n2ncc(C(=O)N(C)CCc3ccccn3)c2-c2cccs2)nc1-c1ccc(F)cc1 | -10.5% | -13.8%
Cc1cc(C)n(-c2cccc(C(=O)NCC3Cc4cccc(-c5ccccn5)c4O3)c2)n1 (stereo unspecified) | -0.2% | ?
O=C(NCCN1Cc2ccccc2OC(c2ccsc2)C1)c1cncs1 (stereo unspecified) | -9.9% | -20.1%
COc1cccc(-c2cncnc2NCc2ccc(OC)cc2OC)c1 | 8.1% | 44.7µM*
CO[C@@H]1[C@@H](OC)[C@H](C)[C@@](O)(CC(=O)O)O[C@H]1[C@H](C)[C@H]1O[C@@]2(CC[C@@](C)([C@H]3CC[C@@](C)([C@@H]4O[C@@H]([C@H]5O[C@](C)(O)[C@H](C)C[C@@H]5C)C[C@@H]4OC4C[C@H](OC)[C@@H](OC)[C@H](C)O4)O3)O2)C[C@H](O)[C@H]1C (stereo partly specified) | -53.1% | 4.6%
COc1ccc(CNc2ccnc(-c3cccc(C#N)c3)n2)c(OC)c1 | 112µM* | -51.2%
C[C@@H](O[C@H]1OCCN(Cc2n[nH]c(=O)[nH]2)[C@@H]1c1ccc(F)cc1)c1cc(C(F)(F)F)cc(C(F)(F)F)c1 | -59.7% | 50.1µM*
O=C(NNCNNC(=O)c1ccncc1)c1ccncc1 | 6.6% | 8.9%
CCCCCCCC/C=C\C/C=C\C/C=C\CCCC(=O)NCCO | -33.0% | -20.7%[11.4 µM]
c1ccc(-c2csc(-c3nc4ccccc4[nH]3)n2)cc1 | ? | -15.5%
CC(C)[C@@H](C)/C=C/[C@@H](C)[C@H]1CC[C@H]2/C(=C/C=C3\C[C@@H](O)CC[C@@H]3C)CCC[C@]12C | -115.9% | -19.1%
CN[C@@H]1[C@@H](O)[C@@H](O[C@@H]2[C@@H](O)[C@H](O[C@H]3O[C@H](CN)[C@@H](O)[C@H](O)[C@H]3O)[C@@H](N)C[C@H]2NC(=O)C(O)CN)OC[C@]1(C)O (stereo partly specified) | 4.8% | -1.2%
CCOC(=O)C(CCc1ccccc1)NC(C)C(=O)N1C(C(=O)O)CC2CCCC21 (stereo unspecified) | 13.0% | -9.6%
C=CC(C1=CC(=O)C(OC)=CC1=O)c1ccc(OC)cc1 (stereo unspecified) | -18.0% | ?
CC(C)C[C@H](CO)N(Cc1ccccc1)S(=O)(=O)N(Cc1ccccc1)[C@@H](CO)CC(C)C | -74.4% | ?
CSc1ccccc1C(=O)NCc1nc(-c2cccc(NC(=O)c3ccoc3C)c2)oc1C | 8.8% | -26.5%
CCc1ccc2c(c1)N(CC(C)CN(C)C)c1ccccc1S2 (stereo unspecified) | -29.8% | -19.0%
Cc1cc(C)c(S(=O)(=O)Nc2ccccc2C(F)(F)F)c(C)c1 | 5.8% | 44.7µM*
COc1cc(C(=O)NS(=O)(=O)c2ccccc2C)ccc1Cc1cn(C)c2ccc(NC(=O)OC3CCCC3)cc12 | 4.2% | 79.4µM*
COc1cccc(Nc2ncc3nc(-c4cccs4)c(=O)n(-c4ccccc4)c3n2)c1 | 112µM* | 354.6%
CCOc1nc2cccc(C(=O)OC(C)OC(=O)OC3CCCCC3)c2n1Cc1ccc(-c2ccccc2-c2nn[nH]n2)cc1 (stereo unspecified) | ? | 56.2µM*
COC(=O)c1ccc(CN2CCOc3ccc(CN4CCC(O)(c5cccnc5)CC4)cc3C2)cc1 | 0.4% | 7.7%
COc1ccc(-c2nc3cnc(N4CCNCC4)nc3n(Cc3cccc(OC)c3)c2=O)cc1 | ? | -98.1%
O=c1c(O)c(-c2cc(O)c(O)c(O)c2)oc2cc(O)cc(O)c12 | -6.4% | 35.5µM*!
COc1ccccc1C1CN(CCNC(=O)c2cnsn2)Cc2ccccc2O1 (stereo unspecified) | 22.1% | -20.6%
COc1ccc(/C=C/C(=O)c2cccs2)c(OC)c1 | ? | -24.1%
COC(=O)[C@H]1[C@@H]2C[C@@H]3c4[nH]c5ccccc5c4CCN3C[C@H]2CC[C@H]1O | -3.3% | -7.4%
